These results are taken from ChEMBL document CHEMBL1157539, “Thousands of chemical starting points for antimalarial lead identification” (Nature, 2010).

One assay deals with Plasmodium falciparum. The assay can be described thus: GSK_TCMDC: Inhibition of Plasmodium falciparum 3D7 in whole red blood cells, using parasite LDH activity as an index of growth. Test compounds present at 2uM. It counts as functional.
Broadly, the Inhibition is the change of the read-out against control, counted positive when it falls. Low readings indicate a weak effect, high ones a strong effect. The compound `COc1ccc(C2CC(c3cccs3)=NN2C(=O)COc2cccc(C(C)=O)c2)cc1OC` (centres undefined) displayed an Inhibition of 99%.
Still for that read-out and setting: the same measure for `Cc1nc(Cl)c2c(-c3ccccc3)csc2n1`: 84%; for `Cc1ccc(Nc2c3ccccc3nc3ccc(C)cc23)cc1`: 88%.
Still for that read-out and setting: next, `N=C1SC(=Cc2cn[nH]c2-c2ccc(F)cc2)C(=O)N1c1nccs1`: 91%; `COc1cccc(-c2nc(Nc3ccncc3)c3ncn(C)c3n2)c1.O=C(O)C(F)(F)F`: 94%.
In the case of `Cc1cc(OCCCN2CCCC2)ccc1NC(=O)COc1ccc(Cl)cc1C(=O)c1cc(C#N)cc(C(F)(F)F)c1`, the Inhibition was found to be 85%.
`O=C(Nc1nccs1)c1sc2ccccc2c1O` had an Inhibition of 96%.
Still for that read-out and setting: next, `O=C(O)C(F)(F)F.O=C(O)CCc1ccc(-c2c[nH]c3ncc(-c4ccc5ncccc5c4)cc23)cc1`: 88%.
On the same count and under the same terms, next, `Cc1nn(-c2ccccc2)nc1C(=O)N(Cc1ccc(-c2ccc(CNCCc3ccc(S(C)(=O)=O)cc3)cn2)cc1)C1CC1.O=C(O)C(F)(F)F`: 84%; `CC(Sc1nnc(-c2ccccc2Br)[nH]1)C(=O)Nc1ccc(F)cc1` (centres undefined): 90%.
`CC(C)(C)c1cc(Cl)cc(C(=O)Nc2cc([N+](=O)[O-])ccc2Cl)c1O` registered an Inhibition of 91%.
On the same count and under the same terms, the same measure for `CCCCNC(=O)C1CCCN(C(=O)c2ccc(O)c(-c3ccc(Cl)c(Cl)c3)c2)C1` (centres undefined): 83%; for `COc1ccc(Cl)cc1N1CCN(CCCNC(=O)c2ccc(-c3nc4c(C)cccc4[nH]3)s2)CC1`: 98%.
`Cl.O=C(NCCCCN1CCC(c2ccc3c(c2OCCCO)CCCC3)CC1)c1ccc(-c2ccc(C(F)(F)F)cc2)c(CO)c1` yielded an Inhibition of 95%.
In turn, `COc1cc(Cc2cnc(N)nc2N)ccc1OCc1csc(-c2ccc(Cl)cc2)n1` returned an Inhibition of 93%.
Still for that read-out and setting: the same measure for `CCCN1CCN(CCNc2c3ccccc3nc3ccccc23)CC1`: 88%; for `Cc1ccc(-c2cnc3[nH]cc(-c4ccc(C(=O)O)c(C)c4)c3c2)cc1C.O=C(O)C(F)(F)F`: 96%.
The same measure, in the same setting: the same measure for `Cc1cc(OCCCN2CCC(NC(=O)c3ccc(Br)cc3)C2)c2ccccc2n1` (centres undefined): 85%.
The same measure, in the same setting: the same measure for `O=C(c1ccccc1)N1CCC[C@](CCCN2CCN(c3ccccc3O)CC2)(c2ccc(Cl)c(Cl)c2)C1`: 80%; for `CC(C)CNC(=O)c1ccc(-c2cccc(CN3CCC(N4CCCC4)CC3)c2)nc1.O=C(O)C(F)(F)F`: 81%.
`COc1ccc(CNC(=O)Nc2cccc(-c3csc(NC(=N)N)n3)c2)cc1` yielded an Inhibition of 80%.
The same measure, in the same setting: the same measure for `Nc1[nH]c2ccccc2c(=O)c1-c1nc2ccccc2s1`: 97%.
Still for that read-out and setting: the same measure for `Nc1nc(O)c2cc(CNc3ccc(C(=O)N[C@@H](CCC(=O)O)C(=O)O)cc3)ccc2n1`: 96%; for `COc1c(C2CCN(CCCCNC(=O)C=Cc3ccccc3C(F)(F)F)CC2)ccc2c1CCCC2`: 96%.
Compound `CCN1CCN(c2cc(C)c3cc(NC(=O)c4ccc(C(C)(C)C)cc4)ccc3n2)CC1` had an Inhibition of 85%.
On the same count and under the same terms, the same measure for `CN(C)c1ccc(NC(=O)Nc2ccnc3ccccc23)cc1Br.Cl`: 98%; for `Br.Oc1ccc(CCNCCCCCNCCCc2ccc(Cl)cc2)cc1O`: 91%; for `CNC(=O)c1ccc(/C=C/C(=O)N2CCc3ccc(-c4ccccc4)cc3C2c2cccc(C(F)(F)F)c2)cc1` (centres undefined): 91%.
Same read-out and setting: the same measure for `O=CO.c1ccc2c3c([nH]c2c1)C(c1ccc2c(c1)CCO2)N(c1ncnc(N2CCN(CCCN4CCOCC4)CC2)n1)CC3` (centres undefined): 80%; for `COc1ccc(CN2CCN(CC(=O)Nc3cc(Cl)ccc3-n3cncn3)CC2)cc1F`: 93%; for `O=C(NCCCCN1CCC(c2ccc3c(c2OCCOCCO)CCCC3)CC1)c1ccc(-c2ccc(C(F)(F)F)cc2)cc1`: 97%.
Still for that read-out and setting: next, `CO/N=C(\C)c1ccc2c(c1)CCN(CCC1CCC(NC(=O)c3cccc(-c4noc(C)n4)c3)CC1)CC2.Cl` (centres undefined): 90%; `C=CC(C)C1OC(=O)c2cc(OC)cc(OC)c21` (centres undefined): 100%; `N=C(N)c1nc2ccccc2s1`: 87%.
`Cc1cc2c(cc1C(F)(F)F)N(C(=O)Nc1ccc(C(=O)NCCN3CCCC3)cc1)CC2` displayed an Inhibition of 100%.
On to `Cc1ccc(-n2c(C)cc(C(=O)CN3C(=O)NC(Cc4ccccc4)C3=O)c2C)cc1` (centres undefined), for which the Inhibition is 82%.
Compound `O=C(O)C(F)(F)F.Oc1ccc(CNCC2CCN(CC3CCCCC3)CC2)cc1` displayed an Inhibition of 82%.
The same measure, in the same setting: next, `Brc1ccsc1-c1nc(NC2CCN(Cc3ccccc3)CC2)no1`: 80%; `COc1ccc(NS(=O)(=O)c2ccc(Oc3nc(C)nc4sc5c(c34)CCCC5)cc2)cc1`: 96%.

The test system of a further assay is HepG2. The assay is described as follows: GSK_TCMDC: Percent inhibition of human HepG2 cell line. Test compounds present at 10uM. The assay is classed as functional.
As to `COc1ccc(C2CC(c3cccs3)=NN2C(=O)COc2cccc(C(C)=O)c2)cc1OC` (centres undefined), the Inhibition is reported as 10%.
The same measure, in the same setting: the same measure for `Cc1nc(Cl)c2c(-c3ccccc3)csc2n1`: 0%.
The same measure, in the same setting: the same measure for `Cc1ccc(Nc2c3ccccc3nc3ccc(C)cc23)cc1`: 26%; for `N=C1SC(=Cc2cn[nH]c2-c2ccc(F)cc2)C(=O)N1c1nccs1`: 28%.
Still for that read-out and setting: next, `COc1cccc(-c2nc(Nc3ccncc3)c3ncn(C)c3n2)c1.O=C(O)C(F)(F)F`: 14%; `Cc1cc(OCCCN2CCCC2)ccc1NC(=O)COc1ccc(Cl)cc1C(=O)c1cc(C#N)cc(C(F)(F)F)c1`: 18%; `O=C(Nc1nccs1)c1sc2ccccc2c1O`: 0%.
As for `O=C(O)C(F)(F)F.O=C(O)CCc1ccc(-c2c[nH]c3ncc(-c4ccc5ncccc5c4)cc23)cc1`, the Inhibition was found to be 30%.
Still for that read-out and setting: next, `Cc1nn(-c2ccccc2)nc1C(=O)N(Cc1ccc(-c2ccc(CNCCc3ccc(S(C)(=O)=O)cc3)cn2)cc1)C1CC1.O=C(O)C(F)(F)F`: 9%; `CC(Sc1nnc(-c2ccccc2Br)[nH]1)C(=O)Nc1ccc(F)cc1` (centres undefined): 0%; `CC(C)(C)c1cc(Cl)cc(C(=O)Nc2cc([N+](=O)[O-])ccc2Cl)c1O`: 79%.
The same measure, in the same setting: next, `CCCCNC(=O)C1CCCN(C(=O)c2ccc(O)c(-c3ccc(Cl)c(Cl)c3)c2)C1` (centres undefined): 3%; `COc1ccc(Cl)cc1N1CCN(CCCNC(=O)c2ccc(-c3nc4c(C)cccc4[nH]3)s2)CC1`: 0%; `Cl.O=C(NCCCCN1CCC(c2ccc3c(c2OCCCO)CCCC3)CC1)c1ccc(-c2ccc(C(F)(F)F)cc2)c(CO)c1`: 66%.
Still for that read-out and setting: the same measure for `COc1cc(Cc2cnc(N)nc2N)ccc1OCc1csc(-c2ccc(Cl)cc2)n1`: 39%.
`CCCN1CCN(CCNc2c3ccccc3nc3ccccc23)CC1` showed an Inhibition of 13%.
Same read-out and setting: next, `Cc1ccc(-c2cnc3[nH]cc(-c4ccc(C(=O)O)c(C)c4)c3c2)cc1C.O=C(O)C(F)(F)F`: 37%; `Cc1cc(OCCCN2CCC(NC(=O)c3ccc(Br)cc3)C2)c2ccccc2n1` (centres undefined): 13%; `O=C(c1ccccc1)N1CCC[C@](CCCN2CCN(c3ccccc3O)CC2)(c2ccc(Cl)c(Cl)c2)C1`: 16%.
Still for that read-out and setting: next, `CC(C)CNC(=O)c1ccc(-c2cccc(CN3CCC(N4CCCC4)CC3)c2)nc1.O=C(O)C(F)(F)F`: 4%; `COc1ccc(CNC(=O)Nc2cccc(-c3csc(NC(=N)N)n3)c2)cc1`: 8%.
Same read-out and setting: next, `Nc1[nH]c2ccccc2c(=O)c1-c1nc2ccccc2s1`: 16%.
`Nc1nc(O)c2cc(CNc3ccc(C(=O)N[C@@H](CCC(=O)O)C(=O)O)cc3)ccc2n1` gave an Inhibition of 2%.
The same measure, in the same setting: next, `COc1c(C2CCN(CCCCNC(=O)C=Cc3ccccc3C(F)(F)F)CC2)ccc2c1CCCC2`: 98%; `CCN1CCN(c2cc(C)c3cc(NC(=O)c4ccc(C(C)(C)C)cc4)ccc3n2)CC1`: 34%; `CN(C)c1ccc(NC(=O)Nc2ccnc3ccccc23)cc1Br.Cl`: 21%.
Same read-out and setting: next, `CCN(CC)CCCC(C)Nc1ccnc2cc(Cl)ccc12.O=P(O)(O)O.O=P(O)(O)O` (centres undefined) [CHLOROQUINE PHOSPHATE]: 12%.
Still for that read-out and setting: next, `Br.Oc1ccc(CCNCCCCCNCCCc2ccc(Cl)cc2)cc1O`: 22%; `CNC(=O)c1ccc(/C=C/C(=O)N2CCc3ccc(-c4ccccc4)cc3C2c2cccc(C(F)(F)F)c2)cc1` (centres undefined): 9%.
The compound `O=CO.c1ccc2c3c([nH]c2c1)C(c1ccc2c(c1)CCO2)N(c1ncnc(N2CCN(CCCN4CCOCC4)CC2)n1)CC3` (centres undefined) yielded an Inhibition of 37%.
Still for that read-out and setting: the same measure for `COc1ccc(CN2CCN(CC(=O)Nc3cc(Cl)ccc3-n3cncn3)CC2)cc1F`: 0%; for `O=C(NCCCCN1CCC(c2ccc3c(c2OCCOCCO)CCCC3)CC1)c1ccc(-c2ccc(C(F)(F)F)cc2)cc1`: 44%; for `CO/N=C(\C)c1ccc2c(c1)CCN(CCC1CCC(NC(=O)c3cccc(-c4noc(C)n4)c3)CC1)CC2.Cl` (centres undefined): 42%.
Still for that read-out and setting: next, `C=CC(C)C1OC(=O)c2cc(OC)cc(OC)c21` (centres undefined): 100%.
Still for that read-out and setting: the same measure for `N=C(N)c1nc2ccccc2s1`: 1%; for `Cc1cc2c(cc1C(F)(F)F)N(C(=O)Nc1ccc(C(=O)NCCN3CCCC3)cc1)CC2`: 10%.
The compound `Cc1ccc(-n2c(C)cc(C(=O)CN3C(=O)NC(Cc4ccccc4)C3=O)c2C)cc1` (centres undefined) showed an Inhibition of 0%.
The same measure, in the same setting: the same measure for `O=C(O)C(F)(F)F.Oc1ccc(CNCC2CCN(CC3CCCCC3)CC2)cc1`: 9%; for `Brc1ccsc1-c1nc(NC2CCN(Cc3ccccc3)CC2)no1`: 0%; for `COc1ccc(NS(=O)(=O)c2ccc(Oc3nc(C)nc4sc5c(c34)CCCC5)cc2)cc1`: 5%.
